Rows were chosen to be rich in hits. Some 6.3% of all compounds tested hit in one or more screens of this group.
DPM-DC inhibit: S. pneumoniae DPM-DC inhibition. purified DPM-DC, PK/LDH coupled NADH fluorescence. calls only at 10 µM. 0.49% of 65,000 active;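 active means the 320 compounds with the highest percent inhibition in the single-dose primary screen, excluding strongly autofluorescent ones, cut at about 32% in these data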;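 further: kinetic rate of NADH fluorescence loss reporting ADP formed by the decarboxylase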
NADH coupling: inhibitors of enzymes used to reach an NAD/NADH endpoint. IC50, µM (titrated, usually from 10 µM), inactives show top-dose inhibition. AID 774. coupled PK/LDH NADH assays, four targets. 0.02% of 65,000 active;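 active means single-dose screening hits from any of four coupled enzyme assays that gave an IC50 when retested across doses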;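 further: the DPM-DC format reads NADH fluorescence rather than 340 nm absorbance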
A340 absorber: compound absorbs light at 340 nm | AID 708 | fold change at 10 µM | 65,000 tested, under 10 active | compound absorbance at 340 nm, fold over control;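 active means at 10 µM dose, initial 340 nm absorbance at least 2 fold that of control wells; inactive means change under 2 fold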;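 further: initial absorbance extrapolated from kinetic A340 decline of NADH oxidation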
Autofluor 339: intrinsic fluorescence of library compounds, ex339/em460 – biochemical, MLSMR library, data from DPM-DC assay, artefact control, profiling panel; compound autofluorescence, ex339/em460 nm, NADH buffer; active compounds read high; 1 = no-compound wells, NADH background; fluorescence fold increase at 10 µM; 5.5% of 65,000 active; AID 709;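 active means at 10 µM, mean starting fluorescence two-fold or more over control wells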;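 further: signal is the first read of a kinetic run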
Spn MK inh: S. pneumoniae mevalonate kinase inhibition; purified MK, PK/LDH-coupled NADH absorbance 340 nm; inhibition, % at 10 µM; 0.48% of 65,000 active; AID 555;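 active means ranked among the strongest by inhibition in the single 10 µM screen, a fixed top-ranked set picked for dose follow-up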
Spn PMK inh: S. pneumoniae PMK inhibition; purified PMK, PK/LDH-coupled NADH absorbance 340 nm; inhibition, % at 10 µM; 0.49% of 65,000 active;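 active means top-ranked compounds by inhibition in the single 10 µM screen, taking a fixed number of the strongest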;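 further: 0% = full reaction with DMSO carrier and 100% = background rate without enzyme reaction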
* = called active by the depositor; i = inactive; x = no result shown; + = active, no number.

SMILES	DPM-DC inhibit	NADH coupling	A340 absorber	Autofluor 339	Spn MK inh	Spn PMK inh
CN(C)c1ccc(-c2nc3n(n2)C(c2cccnc2)C2=C(CC(C)(C)CC2=O)N3)cc1 (stereo not given)	i	3.0%	1.07	1.07	0.0	6.0
Cc1nn(-c2ccccc2)c2sc(C(=O)N(CC(=O)NC3CCCC3)Cc3ccco3)cc12	i	3.0%	1.05	1.18	9.0	1.0
O=C(CN(Cc1ccccc1F)C(=O)c1ccco1)NCc1ccc(F)cc1	i	4.0%	1.03	1.05	0.0	11.0
Nc1nc2nccc(-c3ccc(Cl)cc3)n2n1	x	12.0%	1.13	3.77*	7.0	17.0
COc1cc(-c2nc3cnccn3c2Nc2ccccc2)ccc1O	x	3.0%	1.12	2.11*	3.0	2.0
CCOC(=O)c1cc(-c2cc3ccccc3o2)nc2c1c(=O)[nH]c(=O)n2CCOC	x	9.0%	1.14	5.14*	2.0	15.0
CC(CN1CCN(C)CC1)OC(=O)c1ccc(Cl)cc1 (stereo not given)	i	10.0%	1.01	0.97	2.0	28.0*
COC(=O)c1[nH]c2ccccc2c1NC(=O)CN1CCN(Cc2ccc3c(c2)OCO3)CC1	i	9.0%	1.01	1.61	13.0	6.0
COc1ccc(OCC(=O)c2c(O)c3ccccc3oc2=O)cc1	i	10.0%	1.03	1.03	6.0	10.0
Cc1cccc2cc3c(NC(=O)CC(C)C)nn(C)c3nc12	i	11.0%	1.01	2.85*	8.0	9.0
COc1cc(OC)cc(-c2nnc(Nc3nc4c(F)cccc4s3)o2)c1	x	6.0%	1.04	3.41*	7.0	11.0
CCc1c(C)c2cc(Cl)c(O)c(CN(CC)CC)c2oc1=O	x	6.0%	1.08	3.7*	6.0	6.0
O=C(Nc1ccccc1F)N(CCCN1CCOCC1)Cc1cc2cc3c(cc2[nH]c1=O)OCCO3	i	10.0%	1.04	3.77*	15.0	3.0
Cc1ccc(OCc2nc(C#N)c(N3CCN(Cc4ccccc4)CC3)o2)cc1	i	3.0%	1.03	1.13	6.0	3.0
COC(=O)CC1SC(=O)NC1=Nc1ccccc1 (stereo not given)	+	39.0%	1.01	1.73	7.0	11.0
O=C1NC(c2cccs2)Nc2ccccc21 (stereo not given)	x	1.0%	1.01	2.51*	4.0	0.0
Cc1oc(-c2ccc(F)cc2)cc1-c1nn2c(-c3ccoc3C)nnc2s1	i	1.0%	1.1	1.06	4.0	0.0
Cc1oc2c(CN3CCOCC3)c(O)ccc2c(=O)c1-c1ccccc1	x	7.0%	1.09	3.87*	4.0	9.0
CC(C)Cn1c(N)c(C(=O)COC(=O)c2cc(-c3ccco3)nc3ccccc23)c(=O)n(C)c1=O	x	1.0%	1.01	2.14*	0.0	0.0
Cn1c(=O)c2c(-c3ccccc3)n3c4ccccc4ncc3c2n(C)c1=O	x	7.0%	1.07	3.86*	7.0	6.0
Cc1ccc(-n2c(C)cc(C(=O)COC(=O)c3c(C)noc3C)c2C)cc1	i	3.0%	1.02	1.01	2.0	8.0
Cc1ccc(C)c(S(=O)(=O)C(C#N)c2nc3ccccc3nc2N2CCOCC2)c1 (stereo not given)	i	3.0%	1.05	1.24	7.0	0.0
Cc1occc1-c1nnc2sc(-c3ccc(-c4ccc(Cl)cc4)o3)nn12	x	7.0%	1.04	2.09*	3.0	10.0
N#CC1=C(O)C(c2ccccc2)n2c1nc(=O)c1ccccc12 (stereo not given)	x	2.0%	1.07	4.96*	3.0	0.0
COc1c(C)cc(Br)cc1C(=O)O	i	3.0%	1.06	1.1	7.0	0.0
SMILES	DPM-DC inhibit	NADH coupling	A340 absorber	Autofluor 339	Spn MK inh	Spn PMK inh
CCOc1cc(C2C(C(=O)c3ccccc3)=C(C(=O)OC)Nc3nnnn32)ccc1O (stereo not given)	i	3.0%	1	1.05	3.0	17.0
CCOC(=O)C1CCN(CC(=O)Nc2c(C(=O)OC)[nH]c3ccccc23)CC1	i	9.0%	1.01	1.42	16.0	10.0
COCCCNC(=O)CSc1ccc(Cl)cc1	i	4.0%	1.08	1.04	6.0	9.0
CCCOC(=O)C1=C(C)NC2=C(C(=O)CCC2)C1c1cccs1 (stereo not given)	i	8.0%	1.06	1.72	9.0	13.0
CC(C)CNC(=O)c1c(N)n(/N=C/c2ccccn2)c2nc3ccccc3nc12	i	4.0%	1.03	1.08	7.0	2.0
O=C(NCc1ccco1)C1CCN(c2ccc(N3CCOCC3)nn2)CC1	x	2.0%	0.99	2.47*	12.0	5.0
Cc1ccc(-c2cc(C(=O)NC3=NCCS3)c3cc(Br)ccc3n2)o1	i	20.0%	1.1	1.14	26.0	5.0
COc1ccccc1-c1nc(C#N)c(N2CCC(Cc3ccccc3)CC2)o1	x	12.0%	1.04	3.91*	12.0	11.0
Cc1oc2c(O)c(O)ccc2c(=O)c1-c1ccccc1	i	13.0%	1.04	0.98	5.0	29.0*
O=c1c2c(nc3nc(Cc4ccccc4)[nH]n13)CCC2	i	3.0%	1	1.05	8.0	0.0
COc1ccc(N2CCN(c3ccc(NC(=O)c4ccc5c(c4)OCO5)cc3C#N)CC2)cc1	i	7.0%	1	1.86	7.0	10.0
CCC(C)(C(=O)NC1CCCC1)N(C(=O)CNC(C)=O)c1ccccc1 (stereo not given)	i	3.0%	1.03	1.09	9.0	0.0
CC1CCCCN1CCNC(=O)c1cc2c(-c3ccccc3F)nn(C)c2s1 (stereo not given)	x	5.0%	1.05	2.15*	1.0	8.0
COC(=O)c1cnn2c3c(c(C)nc12)CCCC3	x	14.0%	0.99	4.83*	3.0	24.0
O=C(c1n[nH]c(=O)c2ccccc12)N1CCN(C2c3ccccc3-c3ccccc32)CC1	i	12.0%	0.99	0.97	1.0	29.0*
CC1=C(C(=O)Nc2ccc(Cl)cc2)C(c2cccs2)n2nnnc2N1 (stereo not given)	i	4.0%	1	1.11	9.0	4.0
COc1ccc(-c2nnc(-c3ccc(N)cc3)o2)cc1	x	2.0%	1.06	2.92*	8.0	4.0
CCOc1ccc2[nH]c(=O)c(C(c3nnnn3Cc3ccco3)N3CCCC(C)C3)cc2c1 (stereo not given)	i	8.0%	1.06	2.17*	6.0	6.0
O=c1c2cc(N3CCOCC3)ccc2[nH]c(=S)n1CCCN1CCN(c2ccccc2F)CC1	+	19.0%	1.05	3.54*	3.0	11.0
O/N=C1/CCc2cccc3cccc1c23	i	5.0%	1.04	1.17	5.0	11.0
COC(=O)c1ccccc1NC(=O)c1cc2n(n1)C(C(F)F)CC(C(F)F)N2 (stereo not given)	i	2.0%	1.1	1.21	1.0	5.0
Cc1cccc(C(C)C)c1NC(=O)c1cccnc1	i	2.0%	1.04	1.15	0.0	6.0
Cc1cc(N)n2ncc(-c3ccccc3)c2n1	i	7.0%	1.16	1.69	7.0	0.0
N#Cc1nc(Cc2ccccc2)oc1N1CCC(Cc2ccccc2)CC1	i	0.0%	1.04	1.1	1.0	0.0
CCn1c(CN2CCN(C(=O)c3ccco3)CC2)nc2c1c(=O)n(C)c(=O)n2C	i	5.0%	1	1.27	9.0	7.0
